# The whole screen tested about 48,000 compounds, of which about 13,000 (27%) showed an effect of 50% or more. The list shows a part of the results.
# Test system: Wolbachia pipientis
# Assay: Anti-Wolbachia Cell-Based Screen
# Assay type: functional
# Parameters: scale not given: in the data most compounds retested in dose-response had high values
# Details: 5 µM
row,SMILES,Percent Effect [%]
1,O=C(c1ccoc1)N1CCC(O)(C(F)(F)F)CC1,69.76
2,Cc1cc(C)nc(NC(C)Cc2cnccn2)n1 (stereo unspecified),-26.5
3,Cc1cnc(CN2CCC(N(C)Cc3noc(C4CC4)n3)C2)o1 (stereo unspecified),113
4,CN1CCC(n2nc(Cc3cccc(Cl)c3)nc2Cn2cnnn2)CC1,20.47
5,CCS(=O)(=O)N1CCCC2(CCCC(=O)N2C)C1 (stereo unspecified),-13.94
6,CCOc1ccc(Cl)c(C(=O)NC(C)C(N)=O)n1 (stereo unspecified),-12.05
7,COc1ccc(CN2CCOC[C@H]2c2nc(-c3ccncc3)c[nH]2)cc1,-8.206
8,CC(C)c1nc(C2CCCN2CCc2ccccn2)no1 (stereo unspecified),92.65
9,CCN(Cc1ccoc1)C(=O)Nc1ccccc1CN(C)C(C)=O,-2.695
10,Cl.Cl.Cn1cnc2c(N3CCOCC3)nc(C3CCNCC3)cc21,-9.589
11,CC(C)COc1ccccc1C(N)CC(C)C (stereo unspecified),3.721
12,Cc1nc(CN2CCCn3nc(CNC(=O)C4CCC4)cc3C2)co1,-9.719
13,Cc1nc(CNC(=O)NCCC2=CCCC2)oc1C,-10.48
14,CCCc1cc(C(=O)NCCN2C(=O)c3ccccc3C2=O)[nH]n1,-4.22
15,FC(F)(F)c1ccc2nc([C@H]3CCN(C4CCC4)C3)[nH]c2c1,0.6058
16,Cc1ncc2c(n1)CN(C(C(N)=O)c1ccccc1)CC2 (stereo unspecified),4.006
17,Cc1c(C)c2c(c(C)c1O)CC[C@](C)(C(=O)O)O2 [(R)-TROLOX],132.5
18,CCC(C(=O)NC1(COC)CCCC1)n1cccn1 (stereo unspecified),10.41
19,CCc1noc(-c2cccc(OCC(=O)NC(C)C)c2)n1,95.64
20,Cc1cccc(N2CCc3ncnc(C4CC4)c3CC2)n1.O=C(O)C(F)(F)F,-0.7923
21,Cc1nc(C2CCCN(C(=O)c3sccc3C3CC3)C2)no1 (stereo unspecified),-10.65
22,CN(C)C(=O)CN1C[C@H]2CCN(C(=O)c3ccncc3)CC[C@H]2S1(=O)=O,6.618
23,Cc1ccc(C(C(=O)O)N2CCCN(Cc3ccccn3)CC2)c(F)c1 (stereo unspecified),-1.838
24,Cn1cc(CN2CCCN(C(=O)c3cc[nH]n3)CC2)cn1,-7.081
25,CCCc1noc(CS(=O)(=O)c2cccc(OC)c2)n1,19.11
26,O=C(CCc1nccs1)N1CCN(c2cccnn2)CC1,5.775

row,SMILES,Percent Effect [%]
1,Cc1csc(CNC(=O)N(C)Cc2ccc3c(c2)OCCO3)n1,-8.149
2,O=C1OCCN1Cc1cccc(F)c1C(F)(F)F,-13.53
3,NC(=O)CCN(C(=O)c1cccc2c1OCO2)c1ccccc1,16.64
4,O=C(c1cc(Cl)c2c(c1)OCO2)N1CCCC(n2ccnc2)C1 (stereo unspecified),1.53
5,c1csc(CNCC2COCc3c(-c4ccsc4)nnn3C2)n1 (stereo unspecified),-12.98
6,CCN1C(=O)CCC12CCN(S(=O)(=O)c1ccc(C#N)cc1)CC2,5.403
7,O=C(c1cc(-c2cn[nH]c2)nc2cc(F)ccc12)N1CCS(=O)(=O)CC1,-15.17
8,O=C(CO)N1CCCC2(CCN(c3ccsc3)C2=O)C1 (stereo unspecified),-8.553
9,Cc1ccc(C(=O)Nc2ccc(OC3CCN(C)CC3)cc2)c(C)c1,4.12
10,CN(C)c1nc2c(c(=O)[nH]1)CCN(C(=O)c1c[nH]c(=O)c(Cl)c1)C2,24.13
11,CCCNC(=O)c1cc(Br)c2c(c1)OCCO2,-33.44
12,CC(C)(C)OC(=O)NCC1CCN(C(=O)c2cc(Cl)c[nH]2)CC1,10.1
13,CCC[C@H]1CN(S(=O)(=O)c2cc(C)ccc2C)C[C@@H]1N,-30.29
14,O=S(=O)(Nc1ccc2c(c1)OCCO2)N1CCCCC1,85.12
15,Cc1ccn(CCNc2ncnc3c2CCN(c2cnccn2)CC3)n1,7.115
16,COc1cccc(CCNC(=O)CCS(=O)(=O)C2CCCC2)c1,1.804
17,O=C(CCN1CCc2c(ncn2C2CC2)C1)NC1CCCC1,116.5
18,Cc1cnn(CC2CCCN2C(=O)Cc2c(C)noc2Cl)c1 (stereo unspecified),116
19,CCSc1ncc(Cl)c(C(=O)NC(CCSC)C(=O)O)n1 (stereo unspecified),88.5
20,Cc1[nH]ccc1C(=O)N1CCCC(c2nccn2Cc2cscn2)C1 (stereo unspecified),-11.42
21,COCCN1CC(C(=O)N(C)Cc2ccc(Cl)s2)CC1=O (stereo unspecified),25.53
22,CCc1ccc(S(=O)(=O)Nc2cnc(N3CCOCC3)nc2)cc1,1.019
23,COc1cccc(Cn2c(C3CCNCC3)cc3cccnc32)c1.Cl,140.1
24,c1cc(CN2C[C@@H]3OCCN(CC4CCCO4)[C@@H]3C2)co1 (stereo partly specified),-2.91
25,COc1ccc(CN(C)C(=O)CSc2nnc(N)s2)c(OC)c1OC,2.435
26,Cc1ccc(CN2CC(O)CN(C(=O)C3CC3)CC2=O)cc1 (stereo unspecified),98.84

row,SMILES,Percent Effect [%]
1,O=C(NCCC(=O)N1CCCC1)C(OC1CCCC1)c1ccccc1 (stereo unspecified),-0.3907
2,Cc1ccc(C(=O)CN2C(=O)c3ccccc3CS2(=O)=O)c(C)c1,-19.51
3,CC(C)NC1CCc2c(ccc(=O)n2CCN2CCOCC2)C1.O=C(O)C(F)(F)F.O=C(O)C(F)(F)F (stereo unspecified),1.575
4,Cn1ncnc1NS(=O)(=O)c1ccc(F)cc1Cl,-0.8831
5,Cc1cccc(N2CCC3(CCCN3Cc3cn(C)nc3C)CC2)n1,-1.763
6,CN(C)CC1CN(C(=O)CCc2ccccc2)Cc2nccn2C1.O=C(O)C(F)(F)F (stereo unspecified),96.55
7,Cc1nc2scc(C)n2c1CNc1ccc(C(=O)O)cc1,1.868
8,NC(=O)c1ccc(NC(=O)CCN2CCCC(N3CCCC3)C2)cc1 (stereo unspecified),-7.492
9,C[C@@H]1CN(S(C)(=O)=O)C[C@]12CCN(Cc1cccnc1)C2=O.O=C(O)C(F)(F)F,104.4
10,CC(=O)N1CCN(C(=O)CN2CCc3c(ncn3C3CC3)C2)CC1,17.74
11,CC(=O)N1CCN([C@@H]2CN(C(=O)c3ccccc3C)C[C@H]2O)CC1,166
12,COc1ccccc1C1Cn2c(C)cnc2CN1Cc1ccc(C)nc1 (stereo unspecified),131
13,CC(C)Nc1ccnc(-c2ccnc3c2ccn3C)n1,-57.68
14,CCN(C(=O)NCc1ccc(C)cc1OC)C(C)c1cccnc1 (stereo unspecified),2.223
15,CN(C)c1cc(C(=O)N2CCCN(Cc3nccn3C)CC2)ccn1,107
16,FC(F)(F)Sc1ccc(NCc2nnc(C3CC3)o2)cc1,4.65
17,Cc1ccc(Oc2ncccc2CNC2CCOCC2)cn1,-4.901
18,O=S1(=O)COCCN1CCOc1ccc(F)cc1,-2.392
19,O=c1[nH]nc(CCCN2CCOCC2)n1Cc1cccc(F)c1,102.2
20,Cc1nccn1C1CCCN(C(=O)c2ccc3nncn3c2)C1 (stereo unspecified),98.97
21,CN(C)C[C@]12COC[C@H]1CN(Cc1ccc3c(c1)OCO3)C2.O=C(O)C(F)(F)F.O=C(O)C(F)(F)F,103.2
22,Cc1nc(COc2ccc(S(=O)(=O)N(C)C)cc2)sc1C,104.7
23,O=C(NCCc1ccccc1)N1CCCCC1C1OCCO1 (stereo unspecified),1.192
24,O=C(CSCc1ccccn1)N(Cc1ccsc1)C1CC1,-10.63
25,c1ccc(-c2nnc3n2CCN(c2nc(C4CC4)ns2)C3)cc1,-0.2636
26,Cc1ccc(CC(=O)N2CCCCC2Cn2cccn2)cn1 (stereo unspecified),89.03

row,SMILES,Percent Effect [%]
1,Cc1ccoc1C(=O)N1C[C@@H]2[C@@H](C1)OCC(=O)N2Cc1cccnc1.O=C(O)C(F)(F)F,8.295
2,CNc1cc2c(nn1)CCN(C(=O)c1ccc(-n3nccc3C)cc1)C2,-6.131
3,CN(C)CCN1C[C@@H]2CN(c3ccccc3)C[C@@H]2C1=O.O=C(O)C(F)(F)F,89.24
4,CC(C)N1c2sc(-c3ccsc3)nc2CC1C(=O)NC1CC1 (stereo unspecified),38.95
5,COc1ccc(C(=O)N(C)Cc2cccc(C#N)c2)c(OC)c1OC,5.74
6,CCOc1cccc(C(=O)Nc2ccncc2)c1,88.42
7,Cc1ccc2c(c1)CN(C(=O)c1ccccc1F)C(CN(C)C)CO2.Cl (stereo unspecified),-8.172
8,COc1ncccc1NC(=O)NC(C)(C)c1ncc(C)s1,4.256
9,O=C(CCN1CCOC(C(F)(F)F)C1)NCc1ccccc1Cl (stereo unspecified),4.795
10,Cc1noc(C)c1C(=O)NCCN1CCOCC1,15.76
11,Cc1cccc(NC(=O)N2CCn3cnc(COCC4CC4)c3C2)c1,96.57
12,N#CCC(=O)NCc1nnc2n1CCN(Cc1ccco1)C2,-13.02
13,O=C(c1ccc2nncn2c1)N1CCCC(n2ccnc2)C1 (stereo unspecified),105.7
14,O=c1n(CC2COCCO2)nc(CC2CCNCC2)n1-c1ccccc1 (stereo unspecified),28.69
15,CN(C)CC(=O)N1CCC2(CCN(Cc3ccccn3)C2=O)C1 (stereo unspecified),-12.92
16,CN1C(=O)CC[C@@H]2[C@H]1CCN2S(=O)(=O)c1cccs1,-22.4
17,CN(C(=O)c1ccc(OCC(F)F)nc1)c1ccc2c(c1)CCO2,2.001
18,COc1ccc(-c2cnc(CN3CCCC3CO)o2)cc1 (stereo unspecified),-7.324
19,Cc1cccc(-c2ccc(C(=O)NCCN3CCOCC3)c(=O)[nH]2)c1,3.561
20,CCCN1CCN(Cc2nc3ccccc3[nH]2)[C@H]2CS(=O)(=O)C[C@H]21,-8.969
21,Cc1nn(C)c(C)c1CCC(=O)N1CCc2sccc2C1,7.197
22,Cc1c(Cl)c(CN2CCCC2Cn2cncn2)nc2ccccc12 (stereo unspecified),0.2475
23,CCOCC(=O)N1CCC2(CC1)COC(COCc1ccccn1)C2.O=C(O)C(F)(F)F (stereo unspecified),-4.838
